# Results reported in ChEMBL document CHEMBL1857833, “Screening and optimization of specific chemical series against human African Trypanosomiasis (HAT)”.
# The campaign covered roughly 4,400 compounds. About 390 (8.9%) showed an effect of 50% or more. Many of the other results were omitted from the sample, so strong results are more common in it than they were.
# System: Trypanosoma brucei
# Assay: DNDI: Inhibition of Human African Trypanosomiasis, SBRI 427, in vitro at 2 ug.mL-1
# Assay type: functional
row,SMILES,% inhibition
1,Cc1cc(Oc2ccc(/C(=N/O)n3ccnc3)cn2)cc(C(C)C)c1,1%
2,COc1ccc(-c2nc(CNCc3cccc(OC)c3)co2)cc1,-15%
3,CC(C)c1ccccc1Oc1ncccc1/C(N)=N/O,7%
4,C=CCc1ccc(Oc2cc(/C(=N/O)NCc3ccc(OC)cc3)ccn2)c(OC)c1,88%
5,Cc1ccc(/C(=N/O)N2CCC(N(C)C)C2)c(OCc2cccc(F)c2)n1 (stereo not given),-7%
6,O/N=C(/c1cccnc1Oc1ccccc1OCc1ccccc1)N1CCOCC1,-16%
7,C=CCc1ccc(Oc2ccc(/C(=N/O)NCc3ccc(OC)cc3)cn2)c(OC)c1,10%
8,CCOc1cccc(-c2nc(Cn3ccnc3CC)co2)c1,-10%
9,COc1ccc(Oc2cc(/C(=N/O)NC3CC(C)CC(C)(C)C3)ccn2)cc1 (stereo not given),14%
10,O/N=C(\NCc1cccnc1)c1ccnc(Oc2cc(Cl)ccc2Cl)c1,17%
11,CC(C)(C)CNCc1coc(-c2ccc(Cl)cc2Cl)n1,14%
12,Cc1cccc(-c2nc(CNCCCn3ccnc3)co2)c1,-8%
13,CCOc1cccc(-c2nc(CNCc3cccc(OC)c3)co2)c1,-5%
14,COc1cc(-c2nc(Cn3ccnc3C)co2)cc(OC)c1OC,-1%
15,O/N=C(/c1ccnc(Oc2ccc(Cl)cc2)c1)N1CCCCCC1,18%
16,COc1cccc(OC)c1CNCc1coc(-c2ccc(C)cc2)n1,22%
17,Cc1ccc(/C(=N/O)NCCN2CCCC2)c(Oc2ccc(F)cc2)n1,91%
18,CC(C)c1ccc(N/C(=N\O)c2ccc(Oc3ccc(-n4ccnc4)cc3)nc2)cc1,11%
19,Fc1cccc(-c2nc(CNCc3cccc4ccccc34)co2)c1,17%
20,Fc1ccc(-c2nc(CNC3CCCCC3)co2)cc1,8%
21,Cc1ccc(Oc2nc(C)ccc2/C(=N/O)N(C)c2ccccc2)c(C)c1,41%
22,CCCCC(CC)CNCc1coc(-c2ccc(C)cc2)n1 (stereo not given),10%
23,CC1CCC(N/C(=N\O)c2cccnc2Oc2c(F)cccc2F)CC1 (stereo not given),99%
24,COc1ccc(-c2nc(CNCc3ccc(C(F)(F)F)cc3)co2)cc1,2%
25,CN1CCCC1CCNCc1coc(-c2cccs2)n1 (stereo not given),-4%
26,CCc1ccc(Oc2ncccc2/C(=N/O)NC(C)COC)cc1 (stereo not given),87%
27,O/N=C(\NCc1cccnc1)c1cccnc1OCc1ccccc1F,4%

row,SMILES,% inhibition
1,CCOc1ccccc1-c1nc(CNC(C)C2CCCCC2)co1 (stereo not given),98%
2,O/N=C(\NCc1cccs1)c1ccc(Oc2cccc(F)c2)nc1,75%
3,CCOc1ccc(-c2nc(CNC(C)C3CCCCC3)co2)cc1 (stereo not given),87%
4,Cc1ccc(/C(=N/O)NCC(C)(C)C)c(Oc2cccc(F)c2)n1,99%
5,Cc1ccc(/C(=N/O)NCCN2CCCC2)c(OCc2cccc(F)c2)n1,-12%
6,CC1CCCCN1Cc1coc(-c2ccco2)n1 (stereo not given),1%
7,Cc1cc(C)cc(Oc2ccc(/C(=N/O)NC3CCC3)cn2)c1,99%
8,CN1CCCC1CCNCc1coc(-c2ccccc2Br)n1 (stereo not given),57%
9,O/N=C(/c1ccnc(Oc2cccc3ccccc23)c1)N1CCSC1,22%
10,Cc1ccc(/C(=N/O)NC2CCCCC2)c(Oc2ccc(Cl)cc2)n1,22%
11,CC1CCCN1/C(=N\O)c1cccnc1OCc1ccccc1F (stereo not given),-5%
12,COc1cc2c(cc1OC)C(C(C)C)N(Cc1coc(-c3ccc(F)cc3)n1)CC2 (stereo not given),5%
13,C=COCCCNCc1coc(-c2ccc(C)cc2)n1,-5%
14,Clc1ccccc1-c1nc(CN2CCCc3ccccc32)co1,1%
15,O/N=C(\NCc1c(F)cccc1F)c1ccc(Oc2cccc3c2CCCC3)nc1,15%
16,COc1cc(C)ccc1Oc1nc(C)ccc1/C(=N/O)n1nc(C)cc1C,-5%
17,COCC(C)N/C(=N\O)c1cccnc1Oc1ccccc1OC(C)C (stereo not given),-8%
18,CC(C)(C)CN/C(=N\O)c1ccnc(Oc2cccc(F)c2)c1,76%
19,CN(C)CCN(Cc1ccccc1)Cc1coc(-c2ccc(Br)cc2)n1,23%
20,CC(C)COc1ncccc1/C(=N/O)N1CCC2CCCCC2C1 (stereo not given),-17%
21,O/N=C(\NC1CCCC1)c1ccnc(Oc2cccc(F)c2)c1,82%
22,COc1cccc(CN/C(=N\O)c2cccnc2Oc2ccc(Cl)cc2)c1,98%
23,CCOc1ccccc1-c1nc(CN(C)Cc2ccccc2)co1,4%
24,Cc1cc(C)cc(Oc2nc(C)ccc2/C(=N/O)N2CCCc3ccccc32)c1,53%
25,COc1ccc(Oc2ncccc2/C(=N/O)NCc2cc(F)cc(F)c2)cc1,39%
26,Cc1cc(Oc2ccc(/C(=N/O)NC3CCC(C)CC3)cn2)cc(C(C)C)c1 (stereo not given),19%
27,O/N=C(\NCc1cccs1)c1cccnc1OCC1CCCCC1,-4%

row,SMILES,% inhibition
1,c1csc(-c2nc(CNC34C[C@H]5C[C@@H](C3)C[C@@H](C4)C5)co2)c1,25%
2,CC(C)(C)CN/C(=N\O)c1cccnc1Oc1ccc(Cl)cc1,99%
3,CCOc1ccccc1-c1nc(CN2CCN(C(c3ccccc3)c3ccccc3)CC2)co1,5%
4,Cc1cccc(-c2nc(CN3CCN(c4ccc(F)cc4)CC3)co2)c1,18%
5,COc1cccc(Oc2ccc(/C(=N/O)NCC3CCCCC3)cn2)c1,87%
6,CCOc1ccc(-c2nc(CN3CCN(c4cccc(Cl)c4)CC3)co2)cc1,-2%
7,CC(C)COc1ncccc1/C(=N/O)N1C(C)CCC1C (stereo not given),-2%
8,CCOc1cccc(-c2nc(CNc3ccccc3C)co2)c1,20%
9,O/N=C(\NCC1CCCO1)c1cccnc1OCC1CCCCC1 (stereo not given),5%
10,CC1=NCCN1/C(=N\O)c1cccnc1Oc1cccc(C(F)(F)F)c1,2%
11,COc1ccc(Oc2ncccc2/C(=N/O)NCc2cccnc2)cc1,-2%
12,COc1ccc(CN/C(=N\O)c2cccnc2Oc2ccc(C)c3c2CCC3)cc1,9%
13,Cc1ccc(/C(=N/O)NCC2CCCCC2)c(Oc2ccc(Cl)cc2)n1,-11%
14,Cc1ccc(Oc2nc(C)ccc2/C(=N/O)N2CCN(c3ccccc3)CC2)c(C)c1,15%
15,Cc1ccccc1-c1nc(CNC2CCN(Cc3ccccc3)C2)co1 (stereo not given),30%
16,Cc1ccc(/C(=N/O)N2C(C)CCC2C)c(OCc2ccccc2C)n1 (stereo not given),21%
17,COCC(C)NCc1coc(-c2ccccc2C)n1 (stereo not given),9%
18,COC(=O)C1CCN(/C(=N\O)c2cccnc2OCC2CCCCC2)CC1,6%
19,Clc1ccc(-c2nc(Cn3ccnc3)co2)c(Cl)c1,5%
20,O/N=C(/c1cccnc1OCc1ccccc1F)N1CCN(c2ccc(F)cc2)CC1,-19%
21,Cc1ccccc1-c1nc(CNCCN2CCOCC2)co1,6%
22,Cc1ccc(/C(=N/O)NCC2CCCO2)c(Oc2ccc(F)c(F)c2)n1 (stereo not given),8%
23,CCC(CC)N/C(=N\O)c1ccc(Oc2ccc(C)cc2C)nc1,26%
24,Cc1ccc(-c2nc(CNC(c3ccccc3)c3ccccc3)co2)cc1,-9%
25,CCOc1ccccc1CN/C(=N\O)c1ccc(C)nc1Oc1cc(Cl)ccc1Cl,26%
26,CC1CCCCN1CCCNCc1coc(-c2ccc(F)cc2)n1 (stereo not given),72%
27,CCCCCC(C)NCc1coc(-c2ccccc2OCC)n1 (stereo not given),99%

row,SMILES,% inhibition
1,CC1C=CC(C)N1/C(=N\O)c1cccnc1Oc1ccc(Cl)cc1 (stereo not given),-7%
2,COCC(C)N/C(=N\O)c1cccnc1Oc1ccc(OC)cc1 (stereo not given),-10%
3,CCC(CC)N/C(=N\O)c1cccnc1Oc1ccccc1OC,76%
4,O/N=C(\NCc1cccnc1)c1ccc(Oc2cc(Cl)ccc2Cl)nc1,8%
5,Cc1cccc(CNCc2coc(-c3cccc(C)c3)n2)c1,-10%
6,O/N=C(/c1ccnc(Oc2ccc(F)c(Cl)c2)c1)N1CCSC1,-2%
7,COc1ccccc1CN/C(=N\O)c1ccc(C)nc1Oc1ccc(F)c(Cl)c1,11%
8,COc1cc(-c2nc(CN3CCCc4ccccc43)co2)cc(OC)c1OC,6%
9,CCOc1ccc(-c2nc(CNc3ccc(OC)cc3)co2)cc1,-21%
10,O/N=C(\NCc1cccnc1)c1cccnc1Oc1ccc2ccccc2c1,-6%
11,COc1ccc(CCN(C)Cc2coc(-c3ccc(C(F)(F)F)cc3)n2)cc1OC,7%
12,COCCN/C(=N\O)c1ccc(C)nc1Oc1ccc(SC)c(C)c1,98%
13,Cc1cc(C)cc(CN/C(=N\O)c2ccc(Oc3cc(Cl)ccc3Cl)nc2)c1,-11%
14,CC(C)c1ccc(Oc2ccc(/C(N)=N/O)cn2)cc1,23%
15,CCC(CC)N/C(=N\O)c1ccc(Oc2c(F)c(F)cc(F)c2F)nc1,19%
16,Cc1ccc(Oc2ncccc2/C(=N/O)NCC(C)C)c2c1CCC2,100%
17,c1ccc(N2CCN(Cc3coc(-c4ccco4)n3)CC2)nc1,4%
18,Cc1ccc(/C(=N/O)NCc2ccccc2C)c(Oc2cc(Cl)ccc2Cl)n1,18%
19,Cc1ccc(/C(=N/O)NCC2CCCCC2)c(Oc2cc(Cl)ccc2Cl)n1,51%
20,Cc1cc(C)cc(Oc2ccc(/C(=N/O)NC3CCN(Cc4ccccc4)C3)cn2)c1 (stereo not given),-11%
21,Cc1ccc(/C(=N/O)N2c3ccccc3CCC2C)c(Oc2cccc(F)c2)n1 (stereo not given),34%
22,CCCCN(C)Cc1coc(-c2ccccc2)n1,6%
23,COc1cccc(-c2nc(Cn3ccnc3C=O)co2)c1,84%
24,CC(NCc1coc(-c2cccc(F)c2)n1)C(C)(C)C (stereo not given),8%
